The results in this text go back to PubChem BioAssay (Tox21).

Assay [1] is described as follows: qHTS RealTime-Glo MT Cell Viability Assay in HEK293 cells - 0 hour (AID 1224880). Further: nearly all actives have a fitted effect of over 45% in size. Further: potency means the concentration at half of the fitted maximal effect. The procedure, abridged:
(§1)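 qHTS format; HEK293 cells with NanoLuc/prosubstrate reagent, 37 C/5% CO2 for 5 h pre-dosing; compounds 23 nL in DMSO; luminescence at each time point reflects viable cells.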
Background: In qHTS, concentration-response curves come from the screen itself.

Assay [2] is described as follows: A CellTox Green Cytotoxicity Assay to monitor cytotoxicity in HEK293 cells - 32 hour (AID 1224881). Further: nearly all actives have a fitted effect of over 40% in size. The procedure, abridged: (§2)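 Each value comes from one timepoint of a single continuous run in which HEK293 cells with CellTox Green were exposed to compound for up to 40 h at 37 C, dye fluorescence rising with cell death.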
Assay [3] can be described thus: A CellTox Green Cytotoxicity Assay to monitor cytotoxicity in HepG2 cells - 0 hour (AID 1224882). Further: nearly all actives have a fitted effect of over 35% in size. The procedure, abridged:
(§3)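 Continuous culture of HepG2 cells with a membrane-impermeant DNA dye; rising fluorescence marks dead cells. Compound exposure lasted up to 40 h at 37 C, with reads every 8 h from 0 h.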

The nature of assay [4]: A CellTox Green Cytotoxicity Assay to monitor cytotoxicity in HepG2 cells - 32 hour (AID 1224883). Further: nearly all actives have a fitted effect of over 50% in size. Further: potency means the concentration at half of the fitted maximal effect. The method, boiled down: as §3
A short description of assay [5]: qHTS RealTime-Glo MT Cell Viability Assay in HEK293 cells - 24 hour (AID 1224886). Further: nearly all actives have a fitted effect of over 50% in size. Further: potency means the concentration at half of the fitted maximal effect. The method, boiled down:
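HEK293 cells were seeded at 600 cells/well together with NanoLuc luciferase and cell-permeant prosubstrate, preincubated 5 h at 37 C/5% CO2, then given compound in DMSO by pintool. Luminescence from viable-cell prosubstrate reduction was read repeatedly over 40 h.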

Assay [6] is described as follows: qHTS RealTime-Glo MT Cell Viability Assay in HEK293 cells - 8 hour (AID 1224887). Further: top concentration of the series differs between compounds; nearly all actives have a fitted effect of over 50% in size. The method, boiled down:
as §1

A short description of assay [7]: A CellTox Green Cytotoxicity Assay to monitor cytotoxicity in HEK293 cells - 16 hour (AID 1224888). Further: nearly all actives have a fitted effect of over 35% in size. The procedure, abridged: as §2
A short description of assay [8]: qHTS RealTime-Glo MT Cell Viability Assay in HepG2 cells - 0 hour (AID 1224889). Further: nearly all actives have a fitted effect of over 50% in size. Further: potency means the concentration at half of the fitted maximal effect. The method, boiled down:
(§4)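 HepG2 cells were seeded at 600 cells/well together with NanoLuc luciferase and a cell-permeant prosubstrate, preincubated 5 h at 37 C/5% CO2, then pin-dosed with compounds in DMSO. Nonlytic luminescence from viable cells was read at each time point.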

The nature of assay [9]: qHTS RealTime-Glo MT Cell Viability Assay in HepG2 cells - 16 hour (AID 1224885). Further: nearly all actives have a fitted effect of over 50% in size. The method, boiled down:
as §4

A short description of assay [10]: A CellTox Green Cytotoxicity Assay to monitor cytotoxicity in HEK293 cells - 8 hour (AID 1224884). Further: nearly all actives have a fitted effect of over 35% in size. The method, boiled down:
as §2

A number with no mark means an inactive call. Records with an inconclusive call do not appear. The source made the active and inactive calls. The call rests on the fitted dose curve; in most records, active means well fitted curve in the direction sought with a large enough effect in the repeat runs; inconclusive means weak or mixed curves; inactive means no such curve, though single readings can be large; an effect the other way counts as inactive or inconclusive.

Take `O=C(O)/C=C/c1ccc(O)c(O)c1`: the Potency entry in assay [1], in [2], in assay [3], in [4], in assay [5] and in assay [6] was “inactive” throughout. Besides, the Potency result in assay [7] is “inactive”.
On to `O=C(c1ccccc1)c1ccc(O)cc1`, for which the Potency result in assay [1], in [2], in assay [3], in assay [4], in assay [5] and in [6] was “inactive” in each case. Moreover, the Potency entry in [7] and in assay [8] was “inactive” throughout.
Regarding `CCc1ccc(C)cc1`, the Potency entry in assay [1], in assay [2], in [3], in [4], in [9] and in assay [5] was “inactive” each time. For the same compound, the Potency result in [7] and in assay [8] was “inactive” in each case.
As to `Cc1ccc2c(c1)CCCN2`, the Potency entry in assay [1], in assay [2], in assay [3], in assay [4], in assay [9] and in assay [5] was “inactive” throughout. Besides, the Potency entry in assay [6], in assay [7] and in assay [8] was “inactive” in each case.
On to `Nc1ccc(F)cc1`, for which the Potency entry in assay [1], in [2], in assay [3], in assay [4], in assay [9] and in [5] was “inactive” in each case. In addition, the Potency entry in assay [6] and in assay [8] was “inactive” in each case.
With `OCC(CO)n1cnc(-c2ccc(F)cc2)c1-c1ccnc(Oc2ccccc2)n1`, the Potency entry in assay [1], in assay [2], in [4], in assay [10], in assay [9] and in assay [5] was “inactive” in each case. In addition, the Potency entry in assay [6], in assay [7] and in [8] was “inactive” in each case.
As to `COc1ccc(CCN(C)CCCN2CCc3cc(OC)c(OC)cc3CC2=O)cc1OC`, the Potency result in assay [1], in [2], in [3], in assay [4], in assay [9] and in assay [5] was “inactive” in each case. The Potency entry in assay [7] and in assay [8] was “inactive” each time.
Regarding `COC(=O)Nc1nc2ccc(C(=O)C3CC3)cc2[nH]1`, the Potency result in assay [1], in [2], in assay [3], in assay [7] and in [8] was “inactive” throughout. In [4], the Potency was 0.952 µM (active).
As for `CCCCCCC(CO)CCCC` (centres undefined), the Potency result in [1], in assay [2], in [3], in assay [9], in assay [5] and in assay [6] was “inactive” throughout. The Potency entry in assay [7] and in assay [8] was “inactive” in each case.
On to `CC1CCCC(=O)C1=O` (centres undefined), for which the Potency result in [1], in assay [2], in assay [3], in [10], in assay [9] and in [5] was “inactive” in each case. Further, the Potency result in assay [6], in assay [7] and in assay [8] was “inactive” in each case.
`COc1ccc(C(=O)NCc2ccc(OCCN(C)C)cc2)cc1OC`: the Potency entry in [1], in assay [2], in [4], in assay [10], in assay [9] and in assay [5] was “inactive” in each case. Further, the Potency entry in assay [6] and in [7] was “inactive” throughout.
Consider `CC1=C2[C@@H]([C@H](C)CC[C@H]2/C=C(\C)C(=O)O)[C@H](O)C1`, for which the Potency result in assay [1], in [2], in assay [4], in assay [10], in assay [9] and in [5] was “inactive” throughout. The Potency result in assay [6], in assay [7] and in [8] was “inactive” in each case.
Turning to `BrC(Br)C(Br)Br`, the Potency entry in [1], in assay [2], in assay [4], in assay [10], in [9] and in [5] was “inactive” each time. The Potency entry in assay [6], in assay [7] and in assay [8] was “inactive” in each case.
With `COc1ccc(-n2nc(C(F)F)cc2-c2ccc(S(C)=O)cc2)cc1` (centres undefined), the Potency result in [1], in [2], in assay [3], in assay [10], in [9] and in [5] was “inactive” throughout. The Potency result in assay [6], in [7] and in assay [8] was “inactive” in each case.
`Cc1c(C2(c3cc(Br)c(O)c(Br)c3C)OS(=O)(=O)c3ccccc32)cc(Br)c(O)c1Br`: the figures for the Potency in assay [1] and in [8] were 15 µM (active) and 13.4 µM (active), respectively. The Potency entry in assay [2], in [3], in assay [4], in assay [9], in [5] and in assay [7] was “inactive” in each case.
For the compound `C=CCOC(=O)COCCC(C)C`, the Potency entry in assay [1], in [2], in [3], in assay [4], in assay [9] and in assay [5] was “inactive” each time. In addition, the Potency result in assay [7] was “inactive”.
With `O=C1OC[C@H](Cc2cccc(O)c2)[C@H]1Cc1cccc(O)c1`, the Potency entry in [1], in assay [2], in [4], in assay [10], in assay [9] and in assay [5] was “inactive” throughout. Besides, the Potency entry in assay [6], in assay [7] and in assay [8] was “inactive” in each case.
As to `Oc1ccc2c(c1)Cc1ccccc1-2`, the Potency entry in assay [1], in assay [2], in [3], in [9], in assay [7] and in assay [8] was “inactive” each time. Also, the Potency in assay [5] was 19.5 µM (active).
Consider `COC(=O)c1sccc1S(N)(=O)=O`, for which the Potency result in assay [1], in assay [2], in [3], in assay [10], in assay [9] and in assay [5] was “inactive” throughout. In addition, the Potency entry in assay [7] and in assay [8] was “inactive” in each case.
